Source: PubChem BioAssay (NCI)
About 83,000 compounds went through this panel and 20% of them were active in at least one assay; those are over-represented in the sample as a whole.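 Plates (96-well) were seeded with cells, treated with compound at one concentration, and incubated for 48 hours before percent growth was determined.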 Calls of active or inactive are those of the source. How the source made its calls: active means growth percent below 10; inactive means the rest.

Experiments:
Assay in all cases: NCI-60 one-dose screen, 48 h (100 = growth as untreated, 0 = no growth, -100 = all killed)
Settings in all cases: 10 µM unless noted
BT-549 breast = system: BT-549 breast
MDA-MB-435 melanoma = system: MDA-MB-435 melanoma
SW-620 colon = system: SW-620 colon
MCF7 breast = system: MCF7 breast
HCT-116 colon = system: HCT-116 colon
HCC-2998 colon = system: HCC-2998 colon
KM12 colon = system: KM12 colon

Measured: growth

COc1ccc(/C=C/C(=O)c2ccc(NC(=O)CSc3nnc(-c4cc(-c5ccccc5)nc5ccccc45)n3-c3ccccc3)cc2)cc1
inactive: BT-549 breast 96.3% | MDA-MB-435 melanoma 97.9% | SW-620 colon 96.6% | MCF7 breast 93.7% | HCT-116 colon 98.7% | HCC-2998 colon 107% | KM12 colon 89.5%

C#Cc1cccc(Oc2ccc(NC(=O)CCl)cc2)c1
active: HCT-116 colon -0.801% [8.25 µM]
inactive: BT-549 breast 38.7% [8.25 µM] | MDA-MB-435 melanoma 31.7% [8.25 µM] | SW-620 colon 15.9% [8.25 µM] | MCF7 breast 13.5% [8.25 µM] | HCC-2998 colon 83% [8.25 µM] | KM12 colon 64.2% [8.25 µM]

C/C(=C(\c1ccc(OCCN2CCCCCC2)cc1)c1ccc(OC(=O)Cc2ccccc2)cc1)c1ccc(Cl)cc1
inactive: BT-549 breast 67.5% | MDA-MB-435 melanoma 41.6% | HCC-2998 colon 13.6% | KM12 colon 22.1%
active: SW-620 colon -34.7% | MCF7 breast 3.78% | HCT-116 colon 4.58%

Cc1c2cnccc2c(C)c2c1c1cc(C3OCCCO3)ccc1n2C
active: BT-549 breast -37% | MDA-MB-435 melanoma -28.1% | SW-620 colon 4.71% | MCF7 breast 0.909% | HCT-116 colon 1.45% | KM12 colon 5.75%

CC(=O)N/C(=C1/OC(C(O)C(O)C(O)CO)CN1C)[P+](c1ccccc1)(c1ccccc1)c1ccccc1 (centres undefined)
inactive: BT-549 breast 102% | MDA-MB-435 melanoma 103% | SW-620 colon 104% | MCF7 breast 92.8% | HCT-116 colon 100% | HCC-2998 colon 97.7% | KM12 colon 103%

COc1cccc(/C=C/C(=O)c2cc3c(N)c(C(=O)Nc4cccc(Cl)c4C)sc3nc2C)c1
active: BT-549 breast -22.3% | MDA-MB-435 melanoma -20.4% | SW-620 colon -28.7% | MCF7 breast 3.5% | HCT-116 colon -34.2% | HCC-2998 colon -79.8% | KM12 colon -19.6%

COc1ccc2nc(SCC(=O)Nc3ccccc3C)[nH]c2c1
inactive: BT-549 breast 97.6% | MDA-MB-435 melanoma 97% | SW-620 colon 99.4% | MCF7 breast 90.7% | HCT-116 colon 98.9% | HCC-2998 colon 106% | KM12 colon 101%

Cc1[nH]c(C(=O)Nc2cccc(OC3CCNCC3)c2)c(Cl)c1Cl
active: SW-620 colon 0.537% | HCC-2998 colon 2.97%
inactive: BT-549 breast 84.6% | MDA-MB-435 melanoma 43% | MCF7 breast 47.4% | HCT-116 colon 46.2% | KM12 colon 57%

COc1ccc(C2CC(c3ccc(Nc4nc(Nc5ccc(F)cc5)nc(Nc5ccc(F)cc5)n4)cc3)=NN2C(C)=O)cc1 (centres undefined)
inactive: BT-549 breast 96.2% | MDA-MB-435 melanoma 92.1% | SW-620 colon 101% | MCF7 breast 98.9% | HCT-116 colon 93.5% | HCC-2998 colon 37.6% | KM12 colon 95.3%

COc1cc(C2Cc3ncccc3-c3[nH]c(=O)c4cccnc4c32)cc(OC)c1OC (centres undefined)
active: MDA-MB-435 melanoma -50.3%
inactive: BT-549 breast 40.6% | SW-620 colon 26.7% | HCT-116 colon 13.8% | HCC-2998 colon 25.1% | KM12 colon 23%

CSCCC(NC(=O)c1ccccc1)C(=O)N/N=C1\S/C(=C/c2ccc(Cl)cc2)C(=O)N1C (centres undefined)
inactive: BT-549 breast 87.3% | MDA-MB-435 melanoma 86.2% | SW-620 colon 93.5% | MCF7 breast 83.9% | HCT-116 colon 55.2% | HCC-2998 colon 96.7% | KM12 colon 88.9%

Cn1c(=O)c2c(nc(NC3=NS(=O)(=O)c4ccccc43)n2Cc2ccccc2)n(C)c1=O
inactive: BT-549 breast 106% | MDA-MB-435 melanoma 101% | SW-620 colon 102% | MCF7 breast 88.7% | HCT-116 colon 103% | HCC-2998 colon 107% | KM12 colon 99.9%

Cn1cc(-c2csc(-c3cn(C)c4ccc(Br)cc34)n2)c2cnccc21
inactive: BT-549 breast 86.2%
active: MDA-MB-435 melanoma -87.6% | SW-620 colon -70% | MCF7 breast -74.7% | HCT-116 colon -89.8% | HCC-2998 colon -84.3% | KM12 colon -87.4%

O=C1OCC2=C1C(c1cccc(F)c1)c1cc3c(cc1N2CCO)OCO3 (centres undefined)
active: MDA-MB-435 melanoma -0.149%
inactive: BT-549 breast 32.8% | SW-620 colon 15.8% | MCF7 breast 20% | HCT-116 colon 18.2% | HCC-2998 colon 77% | KM12 colon 25.3%

COc1ccc(/C(C)=C(\c2ccc(OCCN3CCCCCC3)cc2)c2ccc(OC(=O)c3ccccc3)cc2)cc1
inactive: BT-549 breast 63.6% | MDA-MB-435 melanoma 63% | SW-620 colon 44.8% | MCF7 breast 13.5% | HCT-116 colon 19.4% | HCC-2998 colon 77.5% | KM12 colon 38.4%

N#CC(C#N)N=Nc1ccc(Cl)cc1Cl
inactive: BT-549 breast 94.8% | MDA-MB-435 melanoma 111% | SW-620 colon 87.3% | MCF7 breast 73.6% | HCT-116 colon 66.1% | HCC-2998 colon 109% | KM12 colon 101%

N#Cc1c(Nc2ccc(F)cc2)n[nH]c1-c1cccs1
inactive: BT-549 breast 98.3% | MDA-MB-435 melanoma 99.5% | SW-620 colon 101% | MCF7 breast 80.9% | HCT-116 colon 100% | HCC-2998 colon 98.6% | KM12 colon 98.1%

O=C(N/N=C/c1ccc(Cl)cc1Cl)c1ccc2nc(-c3ccc(Cl)cc3)[nH]c2c1
active: SW-620 colon -28.3% | MCF7 breast -20% | HCT-116 colon -1.88% | HCC-2998 colon 3.69% | KM12 colon -29.1%
inactive: BT-549 breast 113% | MDA-MB-435 melanoma 38.8%

Cc1ccc(/C=C/C(=O)c2ccc(NC(=O)CSc3nc4c([nH]3)c(=O)n(C)c(=O)n4C)cc2)c(C)c1
inactive: BT-549 breast 69.9% | MDA-MB-435 melanoma 60.7% | SW-620 colon 49% | MCF7 breast 39.8% | HCC-2998 colon 45.1% | KM12 colon 37.5%
active: HCT-116 colon 5.13%

COc1cc2nc(Nc3cccc(F)c3)nc(Nc3cc(C)[nH]n3)c2cc1OC
active: BT-549 breast -83.8% [20 µM] | MDA-MB-435 melanoma -88.7% [20 µM] | SW-620 colon -58.9% [20 µM] | MCF7 breast -66% [20 µM] | HCT-116 colon -68.2% [20 µM] | HCC-2998 colon -88.3% [20 µM] | KM12 colon -69.2% [20 µM]

Cn1cc(-c2nn3cc(-c4ccccc4)nc3s2)c2ccccc21
inactive: BT-549 breast 78.1% | SW-620 colon 43.7% | MCF7 breast 55.6% | HCT-116 colon 69.3% | HCC-2998 colon 86% | KM12 colon 41.6%
active: MDA-MB-435 melanoma -1.83%

NC(=O)c1c(NC(=O)c2ccc(Cl)cc2)sc2c1CCC(=O)C2
inactive: BT-549 breast 25.1% | MDA-MB-435 melanoma 94.5% | SW-620 colon 12.7% | MCF7 breast 57.8% | HCC-2998 colon 104% | KM12 colon 42.1%
active: HCT-116 colon 8.72%

C[N+](C)(C/C=C/c1ccccc1)Cc1ccccc1
inactive: BT-549 breast 96.1% | MDA-MB-435 melanoma 101% | SW-620 colon 100% | MCF7 breast 100% | HCT-116 colon 95.5% | HCC-2998 colon 95.8% | KM12 colon 95.4%

COc1ccc(C2C3=C(COC3=O)N(CCO)c3cc4c(cc32)OCCO4)cc1OC (centres undefined)
active: MDA-MB-435 melanoma -44.1%
inactive: BT-549 breast 53.9% | SW-620 colon 13.2% | MCF7 breast 15.9% | HCT-116 colon 18.2% | HCC-2998 colon 48.7% | KM12 colon 23.2%

COc1cc2cc(NCc3ccc(OC(F)F)cc3)nc(C)c2cc1OC
inactive: BT-549 breast 71.8% | MDA-MB-435 melanoma 68.4% | SW-620 colon 47.9% | MCF7 breast 86.1% | HCT-116 colon 37.3% | HCC-2998 colon 78.2% | KM12 colon 82.8%

N#Cc1c(-c2ccccc2)c(C#N)c2c(C#N)c(N)nn2c1N
active: MDA-MB-435 melanoma -39.6%
inactive: BT-549 breast 47.4% | SW-620 colon 25.4% | MCF7 breast 15.9% | HCT-116 colon 24.2% | HCC-2998 colon 61.4% | KM12 colon 24.4%

C=C(CO)[C@@H]1CC[C@]2(COC3CCCCO3)CC[C@]3(C)[C@H](CC[C@@H]4[C@@]5(C)C=C(C=O)C(=O)C(C)(C)[C@@H]5CC[C@]43C)[C@@H]12 (some centres undefined)
active: BT-549 breast -88.6% | MDA-MB-435 melanoma -83.9% | SW-620 colon -64.6% | MCF7 breast -73.2% | HCT-116 colon -89.3% | HCC-2998 colon -87.5% | KM12 colon -43%

CC(C)c1ccc(-n2c(=S)[nH]c3sc4c(c3c2=O)CCC(=O)C4)cc1
inactive: BT-549 breast 26.3% | MDA-MB-435 melanoma 91.8% | SW-620 colon 48.5% | HCT-116 colon 53.5% | HCC-2998 colon 40.1% | KM12 colon 18.6%

O=C(Nc1ccccc1O)c1ccccc1Nc1ccnc(C(F)(F)F)c1
inactive: BT-549 breast 112% | MDA-MB-435 melanoma 115% | SW-620 colon 102% | MCF7 breast 83.4% | HCT-116 colon 84.2% | HCC-2998 colon 107% | KM12 colon 102%

CNC(=O)c1c(NC(=O)c2ccc(C(C)(C)C)cc2)sc2c(CN(C)C)c(O)ccc12
active: MDA-MB-435 melanoma -85% | SW-620 colon -85.8% | HCT-116 colon -88.4% | HCC-2998 colon -83.6% | KM12 colon -79.6%
inactive: BT-549 breast 71.9%

CN1C(=O)N(C)C2C1NC(=S)N2/N=C/C=C/c1ccccc1[N+](=O)[O-] (centres undefined)
active: MDA-MB-435 melanoma -61.7%
inactive: BT-549 breast 68.1% | SW-620 colon 22.7% | MCF7 breast 18.7% | HCT-116 colon 19.5% | HCC-2998 colon 60.5% | KM12 colon 26.7%

Cc1cccc(NC(=O)CSc2nc3ccc([N+](=O)[O-])cc3[nH]2)c1
inactive: BT-549 breast 100% | MDA-MB-435 melanoma 72% | SW-620 colon 97.9% | MCF7 breast 86.5% | HCT-116 colon 70% | HCC-2998 colon 96.9% | KM12 colon 81.9%

COc1ccc(NC(=O)c2sc3nc4c(cc3c2N)CCCC4)cc1
inactive: BT-549 breast 51.3% | SW-620 colon 36.7% | MCF7 breast 19.2% | HCT-116 colon 30.3% | HCC-2998 colon 52.8% | KM12 colon 25.8%
active: MDA-MB-435 melanoma -20.9%

Clc1ccc(-c2cn3ccsc3n2)c(Cl)c1Cl
inactive: BT-549 breast 86.3% | MDA-MB-435 melanoma 96.6% | SW-620 colon 96.8% | HCT-116 colon 91.7% | KM12 colon 98.1%
active: MCF7 breast 0.866%

COc1ccc(C2=NN(C(=O)c3cc(OC)c(OC)c(OC)c3)C(c3ccc(N(C)C)cc3)C2)cc1 (centres undefined)
inactive: BT-549 breast 28.4% | SW-620 colon 28.3% | MCF7 breast 15% | HCT-116 colon 11.8% | KM12 colon 23.3%
active: MDA-MB-435 melanoma -30.4% | HCC-2998 colon 1.81%

COc1ccc2[nH]cc(-c3nc(-c4cn(C)c5ccncc45)cs3)c2c1
active: SW-620 colon -56.9% | MCF7 breast -39.4% | HCT-116 colon -83.8% | HCC-2998 colon -38.9% | KM12 colon -31.8%
inactive: BT-549 breast 85.1% | MDA-MB-435 melanoma 64.7%

Cc1ccc(C)c(-n2c(-c3ccc(Br)cc3)csc2=NC(=O)c2ccccc2F)c1
inactive: BT-549 breast 28.7% | MDA-MB-435 melanoma 67.2% | SW-620 colon 69.6% | MCF7 breast 59.1% | HCT-116 colon 22.9% | HCC-2998 colon 117% | KM12 colon 60.8%
